Laboratory results: PubChem BioAssay (NCI)
The panel holds about 83,000 compounds, 20% with a hit somewhere; the sample as a whole holds those more often.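 For each line, cells grew in 96-well plates with the test compound present at a single concentration for 48 hours.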 Unmarked numbers belong to inactive results. Calls of active or inactive are those of the source. Rule for the calls: active = growth percent below 10; inactive = the rest.

tested on: HL-60(TB) leukemia; experiment: NCI-60 one-dose screen, 48 h (100 = growth as untreated, 0 = no growth, -100 = all killed); conditions: 10 µM unless noted

Q: `O=C(CCCCNC(=O)c1cc(=O)c(O)co1)Nc1ccccc1` was tested. Which growth did it give?
A: The growth was 54.7%.

Q: With `CCN1CCN(c2ccc(Nc3ncc4ccc5ncn(C(C)C)c5c4n3)nc2)CC1` as the compound, how does the growth read?
A: The growth was -36.3% (active).

Q: For `CN(C)c1ccc(C(=S)c2ccc(N(C)C)cc2)cc1`, which growth is on record?
A: The growth was 62.8%.

Q: Which growth does the source give for `CN(C)CC(=O)c1ccc2cc(Br)c3ccccc3c2c1` here?
A: Its growth is 53.4%.

Q: `C=C(C=O)C1CCC2(C(=O)O)CCC3(C)C(CCC4C5(C)CCC(O)C(C)(C)C5CCC43C)C12` (stereo unspecified) was tested. Which growth did it give?
A: The growth was 6.38% (active).

Q: How did the growth turn out when `Cc1ccc(-c2cc(-c3ccc(C)cc3)nc(NCCNc3ccnc4cc(Cl)ccc34)n2)cc1` was run?
A: Its growth is -44.6% (active).

Q: Which growth does the source give for `CCCCCCCCCCCCCC[n+]1ccc2c(C)c3c(c(C)c2c1)c1cc(O)ccc1n3CC` here?
A: Its growth is -40.6% (active).

Q: For `CCOC(=O)[C@@H]1CCCN(S(=O)(=O)c2ccc(S(=O)(=O)N(CC)CC)c(F)c2)C1`, which growth is on record?
A: Its growth is 81.4%.

Q: Which growth does the source give for `N#C/C(C(=O)c1ccccc1)=C1/C(=O)Nc2ccc(F)cc21` here?
A: Its growth is 130%.

Q: How did the growth turn out when `O=C(COc1cccc(/C=C2\CSc3ccccc3C2=O)c1)Nc1nccs1` was run?
A: The growth was -76.3% (active).

Q: `CCC(c1ccc(OC)cc1)C(CC)c1ccc(O)c(CN2CCCC2)c1` (stereo unspecified) was tested. Which growth did it give?
A: The growth was -45.9% (active).

Q: For `CCOC(=O)C1=C(C)N2C(=NC3=C(CCC/C3=C\c3ccc(Cl)cc3)C2c2ccc(Cl)cc2)S1` (stereo unspecified), which growth is on record?
A: Its growth is -10.8% (active).

Q: `COc1ccc(/C=C2\N=C(c3ccccc3)N(C(=O)c3ccccc3O)NC2=O)cc1` was tested. Which growth did it give?
A: The growth was -10.5% (active).

Q: With `COc1ccc(-c2cc(/C=C3\C(=O)Nc4ccc(Cl)cc43)[nH]n2)cc1OC` as the compound, how does the growth read?
A: Its growth is 60.2%.

Q: Which growth does the source give for `O=C1Nc2ccc(Cl)cc2/C1=N/N=C/c1c[nH]c2ccccc12` here?
A: The growth was 95.5%.

Q: With `COc1cccc(NC(=O)c2sc3nc4c(cc3c2N)C(O)CCC4)c1` (stereo unspecified) as the compound, how does the growth read?
A: The growth was -16.8% (active).

Q: With `Cc1c(Cl)cccc1NC(=O)CN1CCOCC1` as the compound, how does the growth read?
A: The growth was 81.7%.

Q: `Cc1csc(NC(=O)c2sc3nc(-c4cccs4)ccc3c2N)n1` was tested. Which growth did it give?
A: Its growth is 105%.

Q: With `Cc1[nH]n(-c2cccc(Cl)c2)c(=O)c1/C=C1\C=c2ccccc2=CC1=O` as the compound, how does the growth read?
A: Its growth is 104%.

Q: Which growth does the source give for `Cn1c2c(cc(S(=O)(=O)c3ccccc3)c1=O)CCc1c-2cnn1-c1ccc(Cl)cc1` here?
A: Its growth is 73.1%.

Q: For `CC(=O)O[C@H]1CC[C@@]2(C)[C@@H](CC[C@@H]3[C@@H]2CC[C@@]2(C)[C@H]3CC[C@]2(O)C(C)=O)C1`, which growth is on record?
A: Its growth is 93.5%.

Q: `COc1cc(-c2nc(SCCC(C)C)nc(Nc3ccc(F)cc3)c2C#N)cc(OC)c1OC` was tested. Which growth did it give?
A: The growth was 84.9%.

Q: How did the growth turn out when `CCCCCCCCCCCCCCCc1ccc(N)c(OC2OC(CO)C(O)C(O)C2O)c1` (stereo unspecified) was run?
A: Its growth is 23%.

Q: For `CC[C@H](C)[C@H](NC(=O)[C@H](CCCNC(=N)N)NC(=O)[C@H](Cc1c[nH]c2ccccc12)NC(=O)[C@@H](NC(=O)[C@H](CCCCN)NC(=O)[C@H](CCCCN)NC(=O)[C@@H](NC(=O)[C@@H](NC(=O)[C@@H](NC(=O)[C@H](CCCCN)NC(=O)[C@H](Cc1ccccc1)NC(=O)[C@H](CCCCN)NC(=O)[C@H](CCCCN)NC(=O)[C@H](Cc1ccccc1)NC(=O)[C@@H](NC(=O)[C@@H](N)CCCCN)[C@@H](C)CC)[C@@H](C)O)[C@@H](C)CC)[C@@H](C)CC)C(C)C)C(=O)N[C@@H](Cc1ccccc1)C(=O)NCC(=O)N[C@@H](CCCNC(=N)N)C(=O)N[C@@H](Cc1ccccc1)C(N)=O`, which growth is on record?
A: Its growth is 14.9%.

Q: How did the growth turn out when `CCCCN(C=S)CCCC` was run?
A: The growth was 104%.

Q: Which growth does the source give for `C=C(C)[C@@H]1CC[C@]2(CO)CC[C@]3(C)[C@H](CC[C@@H]4[C@@]5(C)CCCNC(C)(C)[C@@H]5CC[C@]43C)[C@@H]12` here?
A: Its growth is -51.9% (active).
